Bioassay records: PubChem BioAssay, National Center for Advancing Translational Sciences (NCATS)
KB-V1 cytotox: qHTS assay for MDR1-selective chemotherapeutics: Primary screen using the drug-selected MDR subline cells KB-V1 | KB-V1 MDR cells viability, CellTiter-Glo, 72 h | Potency, µM (doses to about 46.1 µM), usual class: cytotoxic | actives 3.4% (n = 400,000); note: % is set by controls: 0 for no effect and ±100 for the full control effect; nearly all actives have a fitted effect of over 60% in size
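qHTS viability screen in drug-selected KB-V1 MDR cells: 72 h compound treatment at 37 degrees C, ATP luminescence end point.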
S2 tox: Viability Counterscreen for Primary qHTS for Inhibitors of ATXN expression | S2 cells (HEK-293 line with an ATXN2-luciferase reporter) viability, CellTiter-Fluor protease fluorescence, 24 h | Potency, µM (series often up to 56.7 µM), most hits filed as cytotoxic | actives 0.49% (n = 400,000) | AID 651635, 2014; note: nearly all actives have a fitted effect of over 40% in size
KB-3-1 tox: qHTS assay for MDR1-selective chemotherapeutics: Primary screen using the parental adenocarcinoma cell KB-3-1 | actives 1.4% (n = 400,000) | AID 1347075, 2019 | KB-3-1 viability, CellTiter-Glo ATP luminescence, 72 h | Potency, µM (top dose mostly 46.1 µM), actives largely listed as cytotoxic; note: % is set by controls: 0 for no effect and ±100 for the full control effect; nearly all actives have a fitted effect of over 60% in size
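Multi-concentration cytotoxicity screen in KB-3-1 cells grown in DMEM lacking phenol red with 10% FBS. After 72 h at 37 °C with compound, ATP-dependent luminescence was recorded.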
ATXN2 expr inh: Primary qHTS for Inhibitors of ATXN expression. HEK-293 ATXN2-luciferase reporter, luminescence, 24 h. Potency, µM (titrated, usually from 57 µM), inactives show at the top dose activity change, negative = inhibition, usual class: inhibitors. actives 0.72% (n = 360,000); note: % is set by controls: 0 for no effect and ±100 for the full control effect; nearly all actives have a fitted effect of over 55% in size
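qHTS (up to 57 uM final) was run with 24 h compound exposure of reporter cells at 37 °C. Each well was multiplexed: SteadyGlo luminescence measured ATXN2-luciferase expression after a fluorogenic Gly-Phe-AFC viability readout (25 uM final).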
HepG2 tox: qHTS for Inhibitors of TGF-b: Cytotox Counterscreen; actives 0.76% (n = 410,000); AID 588856, 2011; HepG2 CAGA-GFP viability, ATP luminescence, 18 h; Potency, µM (titrated, usually from 46.1 µM), for the others: at the highest dose activity change, negative = cytotoxicity, usual class: cytotoxic
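HepG2 CAGA-GFP cells (1000/well, DMEM with 1% FBS) received compound, then TGF-beta at 500 pg/mL final, and were incubated 18 hours at 37 degrees C. Viability was read by CellTiter-Glo luminescence. Media-only wells were set as complete cell-killing and DMSO as no toxicity.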
TGFb SMAD3 inh: qHTS for Inhibitors of TGF-b; HepG2 CAGA-GFP TGF-b/SMAD3 reporter, GFP fluorescence, 18 h; TGF-beta stimulated, 500 pg/mL final; Potency, µM (top dose mostly 46.1 µM), for inactives: at the top dose activity, negative = inhibition, most hits filed as inhibitors; actives 1.2% (n = 410,000); AID 588855, 2011; note: % is set by controls: 0 for no effect and ±100 for the full control effect; nearly all actives have a fitted effect of over 65% in size
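TGF-beta reporter screen: HEPG2 CAGA-GFP, 1% FBS, 500 pg/mL TGF-beta final, 18 h; per-cell GFP summed per well; curves fitted and categorized by class.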
* = called active by the depositor; i = inactive; ? = inconclusive; · = not tested or not shown; ! = not active in a repeat. Rows were chosen to be rich in hits. Some 5.9% of all compounds tested hit in one or more screens of this group. Calls come from the whole dose curve; as a rule, active = well fitted curve in the direction sought with a large enough effect; inconclusive = small, poorly fitted or top-dose-only effect, or another doubt; inactive = no such curve, though single readings can be large; an effect the other way counts as inactive or inconclusive. Potency is the fitted concentration of half-maximal effect.

SMILES	KB-V1 cytotox	S2 tox	KB-3-1 tox	ATXN2 expr inh	HepG2 tox	TGFb SMAD3 inh
COc1ccccc1Cn1c(/C=C/c2ccccc2)nc2ccccc21	5.2µM*	i	16µM*	1%	-20%	?
O=c1[nH]c(CN2CCN(c3ccccc3)CC2)nc2scc(-c3ccccc3)c12	9.2µM*	i	?	51%	-5%	-5%
CCOc1cc(N2CCOCC2)c(OCC)cc1NC(=O)COc1ncnc2ccccc12	16µM*	i	i	1%	-12%	0%
Cc1ccc2nc(-c3ccc(O)c(O)c3)cn2c1	i	i	?	?	-16%	-10%
Cn1c(NC2CCCCC2)cc(=O)n(C)c1=O	i	i	i	-7%	6%	-3%
O=C1CCN(Cc2cccc(C(F)(F)F)c2)CCN1Cc1ccccn1	·	i	·	·	·	·
CCc1ccc(/C=C2/SC(=S)N(CCC(=O)NCCCN3CCOCC3)C2=O)cc1	i	?	i	73%	-31%	-22%
COc1ccc(N2CCN(C(=S)Nc3cc(C)ccn3)CC2)cc1	i	·	i	·	·	·
Cc1cc(C(F)(F)F)n2nc(-c3sccc3-n3cccc3)cc2n1	i	i	i	-9%	0%	1%
Cc1cc(C)n(-c2nnc3n2N=C(c2c[nH]c4ccccc24)CS3)n1	?	i	7.3µM*	-29%	-20%	?
COc1ccccc1CNc1nc(NCc2ccccc2OC)c2sccc2n1	?	?	?	?	-52%	?
COC(=O)CSc1nnc(-c2cccc(O)c2)o1	·	·	·	·	-33%	-16%
Cc1nc([N+](=O)[O-])c(Br)n1CC(=O)c1ccc2ccccc2c1	i	32µM*	i	?	10µM*	?
O=C(CN1CCCc2ccccc21)N/N=C/c1ccccc1O	13µM*	i	?	28µM*	-32%	?
COc1cccc(CNCCO)c1OCc1ccc(Cl)cc1	i	i	i	-11%	-11%	1%
CC(C)(C)c1ccc(C(=O)NCCc2csc(-c3ccc(Cl)cc3)n2)cc1	i	i	i	-12%	-18%	13µM*
Cc1cc(C)nc(Nc2nc(C(N)Cc3ccc(C(F)(F)F)cc3)cs2)n1 (stereo not drawn)	?	?	?	-21%	22µM*	?
C#CCOCCOCCOCCNc1nc(N2CCN(C(=O)CCCCCCCCCCNC(=O)[C@H](CCCCN)n3cc(C)nn3)CC2)nc(N2CCN(C(=O)CCCCCCCCCCNC(=O)[C@@H]([C@H](C)O)n3cc(C)nn3)CC2)n1	?	·	21µM*	?	-41%	?
COc1ccc(N2CCN(Cc3nc4c(c(=O)[nH]c(=O)n4C)n3Cc3ccccc3C)CC2)cc1	·	·	·	·	-7%	-1%
CCc1ccc(-c2nc(CSCC(=O)NCCCN3CCCC3=O)c(C)o2)cc1	16µM*	i	i	-16%	-14%	-12%
CC(=O)N1CCN(C(=O)c2ccc(Cl)c(S(=O)(=O)N3CCc4ccccc43)c2)CC1	i	i	i	20%	0%	-9%
CCCC(=O)Nc1ccc2c(c1)nc(CN1CCN(C(=O)OCC)CC1)n2C	i	i	i	17%	-8%	0%
CC(C)c1ccc(COc2ccc(C(=O)N3CCOCC3)cc2)cc1	?	i	i	·	-30%	-7%
O=S(=O)(c1ccc(-c2csc(=Nc3ccc(OC(F)(F)Cl)cc3)n2CCCO)cc1)N1CCCC1	·	·	·	·	-41%	3.5µM*
NC(=O)c1c(NC(=O)c2ccncn2)sc2c1CCCC2	i	·	?	·	·	·
SMILES	KB-V1 cytotox	S2 tox	KB-3-1 tox	ATXN2 expr inh	HepG2 tox	TGFb SMAD3 inh
C=CCOC(=O)C1=C(C)OC(N)=C(C#N)C1c1ccc(OC)c(CSc2ccccn2)c1 (stereo not drawn)	?	?	i	·	-11%	-1%
S=C(NCc1ccc(Cl)cc1)NCc1ccccn1	i	i	i	-2%	-21%	7%
CC1(C)CCC[C@@]2(C)[C@@H]1CC[C@@]1(C)OC(=O)C[C@H]21	·	·	·	-16%	·	·
O=C(NCc1ccco1)c1cccc(NC(=O)c2ccco2)c1	i	i	7.3µM*	-10%	-33%	-7%
CC1(C(=O)NCc2ccco2)Cc2c(-c3ccccc3)ccnc2O1 (stereo not drawn)	7.3µM*	i	8.2µM*	-18%	-37%	-26%
Cc1nc(SCc2nc3ccc(Br)cc3[nH]2)c2oc3ccccc3c2n1	i	i	i	-31%	-10%	?
Cc1ccc(OCCn2cc(/C=C(\C#N)C(=O)NCC3CCCO3)c3ccccc32)cc1 (stereo not drawn)	21µM*	i	i	-5%	0%	-7%
C[C@@H](CSc1ccc(Br)cc1)CN1CC[C@H](NC(=O)OCc2ccccc2)CCC1=O	15µM*!	?	?	-39%	-24%	11µM*
Cc1c(CCOC(=O)c2ccccc2)sc[n+]1CC(=O)c1ccc(Br)cc1	7.3µM*	i	?	-17%	-6%	-1%
CCn1c(SCC(=O)Nc2nc(-c3ccc(C)cc3)cs2)nnc1-c1ccccc1	2.6µM*	i	?	-12%	-17%	?
Cc1nc2c(-c3ccccc3)c(C)nn2c(C)c1CCC(=O)NCc1ccc(Cl)cc1	i	i	i	12%	3%	-3%
Cc1ccc(Oc2ccccc2/C=C2\SC(=O)N(C)C2=O)cc1	16µM*	i	i	-6%	-3%	-26%
CCOC(=O)N1CCN(C(=O)c2oc3ccc(S(=O)(=O)N4CCCCC4)cc3c2C)CC1	?	i	?	-16%	-23%	1%
COc1ccc2nc3sc(C(=O)NCCCN4CCc5ccccc5C4)cc3cc2c1	5.8µM*	?	i	-23%	-57%	?
Cc1ccc(C(=O)NCCSCc2ccccc2)cc1[N+](=O)[O-]	21µM*	i	i	6%	-7%	-2%
O=C(c1ccc(Br)s1)N1CCN(c2ccccn2)CC1	?	i	i	-20%	2%	-3%
